From PubChem BioAssay (NCATS)
Records with an inconclusive call do not appear. Unless noted, calls come from the whole dose curve; as a rule, active = well fitted curve in either direction with a large enough effect (not every such curve was filed as active); inconclusive = small, poorly fitted or top-dose-only effect, or another doubt; inactive = flat fitted curve, though single readings scatter.

Key:
[1] = AP1 Signaling Pathway (AID 357); conditions: ME-180 AP-1-bla reporter, EGF-induced, beta-lactamase ratio, 5 h; at 17.2 µM (top of the series) unless noted;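 note: ME-180 reporter cells stimulated with EGF at its EC50 level; % is set by controls: 0 for no effect and ±100 for the full control effect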
Method in brief: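 A ratiometric CCF4 readout (405 nm excitation; 460 and 530 nm emission) quantified AP-1-driven beta-lactamase in ME-180 cells after 5 h with compound and EC50 EGF; AC50 values were derived for activators and inhibitors.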

[2] = NFAT Signaling Pathway (AID 444); conditions: Jurkat NFAT-bla M1, carbachol, beta-lactamase ratio, 5 h; at 17.2 µM (top of the series) unless noted;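 note: carbachol stimulus at about its EC50 of 1 µM final; % is set by controls: 0 for no effect and ±100 for the full control effect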
Method in brief: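 Jurkat cells with NFAT-driven β-lactamase reporter and co-expressed M1 receptor, stimulated with carbachol (final 1 uM, ~EC50), compound titration, 5 h at 37 °C. CCF4 loaded 1 h at RT; 460/530 nm ratio gave %activity and AC50.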

[3] = Stat Signaling Pathway (AID 446); conditions: ME-180 SIE beta-lactamase reporter, IL-6 stimulated, 5 h; at 17.2 µM (top of the series) unless noted;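 note: ME-180 cervical cancer cells given 40 pM IL-6 alongside compound; SIE-controlled beta-lactamase reporter measured as 460/530 nm FRET emission ratio; % is set by controls: 0 for no effect and ±100 for the full control effect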
Method in brief: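 ME-180 cells carrying a SIE-driven beta-lactamase reporter are stimulated with 40 pM IL-6 for 5 h at 37C in the presence of compound. The 460/530 nm FRET substrate ratio is read after 2.5 h at RT. Data are normalised to 300 pM IL-6 and to 125 nM JAK inhibitor controls.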

[4] = target: Glucocorticoid receptor (Homo sapiens) (UniProt P04150); test: GR-GFP Redistribution (AID 450;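 active = compounds whose dose series gives a full or clear partial fitted curve of increased nuclear translocation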; note: potency is the fitted concentration of half-maximal effect); conditions: U2OS GR-GFP nuclear translocation, laser cytometry, 2 h; series mostly up to 20.6 µM
Sequence of Glucocorticoid receptor (Homo sapiens) (P04150 whole entry, looked up): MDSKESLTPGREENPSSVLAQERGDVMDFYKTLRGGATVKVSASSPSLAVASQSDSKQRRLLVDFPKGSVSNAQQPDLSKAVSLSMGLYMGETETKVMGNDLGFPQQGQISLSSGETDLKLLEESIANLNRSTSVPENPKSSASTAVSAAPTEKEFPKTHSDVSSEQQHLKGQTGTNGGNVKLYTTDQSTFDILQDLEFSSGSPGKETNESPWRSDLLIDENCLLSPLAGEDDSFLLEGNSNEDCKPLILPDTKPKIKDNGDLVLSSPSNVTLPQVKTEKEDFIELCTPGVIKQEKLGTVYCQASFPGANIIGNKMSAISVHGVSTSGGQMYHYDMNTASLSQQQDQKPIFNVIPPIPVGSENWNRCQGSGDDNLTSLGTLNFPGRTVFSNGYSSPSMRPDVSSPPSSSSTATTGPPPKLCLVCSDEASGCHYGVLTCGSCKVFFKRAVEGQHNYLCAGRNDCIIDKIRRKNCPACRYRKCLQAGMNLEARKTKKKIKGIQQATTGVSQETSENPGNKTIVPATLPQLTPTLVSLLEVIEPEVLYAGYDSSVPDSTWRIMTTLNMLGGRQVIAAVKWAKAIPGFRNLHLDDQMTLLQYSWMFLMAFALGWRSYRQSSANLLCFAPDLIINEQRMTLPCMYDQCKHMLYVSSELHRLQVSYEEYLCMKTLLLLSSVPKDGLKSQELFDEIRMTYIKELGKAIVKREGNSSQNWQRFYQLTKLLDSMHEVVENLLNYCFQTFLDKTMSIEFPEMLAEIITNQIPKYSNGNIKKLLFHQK

CN(CCOC(=O)c1ccc2c(c1)OCCO2)Cc1ccccc1
inactive: activity change, negative = inhibition [1] 17.7% | activity change, negative = inhibition [2] -3.33% | activity, negative = inhibition [3] -4.47% | Potency [4] > 20.6 µM

CCOc1ccc(C2CC(c3ccccc3)Nc3nc(N)nn32)cc1 (centres undefined)
inactive: activity change, negative = inhibition [1] -4.28% | activity change, negative = inhibition [2] 6.92% | activity, negative = inhibition [3] -1.31% | Potency [4] > 20.6 µM

Cc1nc(NS(=O)(=O)c2ccccc2)sc1NC(=O)OCCN(C)C
inactive: activity change, negative = inhibition [1] -8.74% | activity change, negative = inhibition [2] 13.4% | activity, negative = inhibition [3] 0.248% | Potency [4] > 20.6 µM

O=C1C=C(O)CC(c2cccs2)C1 (centres undefined)
inactive: activity change, negative = inhibition [1] -0.0121% | activity change, negative = inhibition [2] -1.83% | activity, negative = inhibition [3] -2.06% | Potency [4] > 20.6 µM

CC(=O)Nc1n[nH]c(S(=O)(=O)Cc2ccc(Cl)cc2Cl)n1
inactive: activity change, negative = inhibition [1] -2.5% | activity change, negative = inhibition [2] 4.1% | activity, negative = inhibition [3] 3.27% | Potency [4] > 20.6 µM

O=C(O)CC(C(=O)N(c1ccccc1)c1ccccc1)N1CCOCC1 (centres undefined)
inactive: activity change, negative = inhibition [1] -5.33% | activity change, negative = inhibition [2] -0.593% | activity, negative = inhibition [3] 8.75% | Potency [4] > 20.6 µM

OC1CN=C2Sc3ccccc3N2C1 (centres undefined)
inactive: activity change, negative = inhibition [1] 1.76% | activity change, negative = inhibition [2] -2.78% | activity, negative = inhibition [3] -3.59% | Potency [4] > 20.6 µM

CCc1nc(NCCN2CCOCC2)c(C#N)c2c1CCCC2
inactive: activity change, negative = inhibition [1] -11.1% | activity change, negative = inhibition [2] -20.4% | activity, negative = inhibition [3] 6.43% | Potency [4] > 20.6 µM

CC1(C)Cc2c(c(N3CCOCC3)nc3sc4c(=O)[nH]cnc4c23)CS1
inactive: activity change, negative = inhibition [1] 4.29% | activity change, negative = inhibition [2] 5.56% | activity, negative = inhibition [3] -18.3% | Potency [4] > 20.6 µM

C=CCN(C(=O)CCC(=O)O)C1CC(=O)N(c2ccc(OCCC)cc2)C1=O (centres undefined)
inactive: activity change, negative = inhibition [1] 3.6% | activity change, negative = inhibition [2] -2.1% | activity, negative = inhibition [3] -6.77% | Potency [4] > 20.6 µM

N#Cc1c(NCCN)nc(NCc2ccccc2)c2c1CCN(Cc1ccccc1)C2
inactive: activity change, negative = inhibition [1] 0.0828% | activity change, negative = inhibition [2] 21.6% | activity, negative = inhibition [3] -5.14% | Potency [4] > 20.6 µM

CCOC(=O)CC(=O)CSc1nc(N)c(C#N)c(-c2ccc(F)cc2)c1C#N
inactive: activity change, negative = inhibition [1] -26.2% | activity change, negative = inhibition [2] 7.66% | activity, negative = inhibition [3] -17.8% | Potency [4] > 20.6 µM

CC(C)C1Cc2c(sc3c2c(=O)n(-c2ccccc2)c2nncn32)CO1 (centres undefined)
inactive: activity change, negative = inhibition [1] -6.58% | activity change, negative = inhibition [2] -10.2% | activity, negative = inhibition [3] 5.31% | Potency [4] > 20.6 µM

Cc1ccc(-n2ncc3c(NCCCOC(C)C)ncnc32)c(C)c1
inactive: activity change, negative = inhibition [1] -18.8% | activity change, negative = inhibition [2] 25.7% | activity, negative = inhibition [3] -8.86% | Potency [4] > 20.6 µM

CCOC(=O)CSc1nc(N2CCOCC2)c2c(c1C#N)CC(C)(C)N(C)C2
inactive: activity change, negative = inhibition [1] -8.24% | activity change, negative = inhibition [2] -17.7% | activity, negative = inhibition [3] 1.11% | Potency [4] > 20.6 µM

Cc1ccc(N2C(=O)CC3(CC4C=CC3C4)C2=O)cc1 (centres undefined)
inactive: activity change, negative = inhibition [1] 28.9% | activity change, negative = inhibition [2] 4.88% | activity, negative = inhibition [3] 14% | Potency [4] > 20.6 µM

CCN(CC)CCCN1C(=O)C(O)=C(C(=O)c2ccc(C)o2)C1c1ccc(C)o1 (centres undefined)
inactive: activity change, negative = inhibition [1] 5.4% | activity change, negative = inhibition [2] -12.9% | activity, negative = inhibition [3] 9.39% | Potency [4] > 20.6 µM

Cc1c(/C(O)=C2/C(=O)C(=O)N(CCN3CCOCC3)C2c2cccnc2)cnn1-c1ccccc1 (centres undefined)
inactive: activity change, negative = inhibition [1] -11.6% | activity change, negative = inhibition [2] -1.03% | activity, negative = inhibition [3] -0.626% | Potency [4] > 20.6 µM

Cc1cc(C)c2c(N)c(C(=O)c3ccccc3)oc2n1
inactive: activity change, negative = inhibition [1] 1.21% | activity change, negative = inhibition [2] 3.96% | activity, negative = inhibition [3] -8.9% | Potency [4] > 20.6 µM

Cc1c(C2CC(=O)N(c3ccccc3)C2=O)[nH]n(-c2ccccc2)c1=O (centres undefined)
inactive: activity change, negative = inhibition [1] -2.21% | activity change, negative = inhibition [2] -3.65% | activity, negative = inhibition [3] 1.65% | Potency [4] > 20.6 µM

CCSc1nc(O)c(C2OC(=O)c3c2ccc(OC)c3OC)c(=O)n1-c1ccccc1 (centres undefined)
inactive: activity change, negative = inhibition [1] -10.9% | activity change, negative = inhibition [2] 4% | activity, negative = inhibition [3] -4.52% | Potency [4] > 20.6 µM

Cc1ccc2cc(CN(C(=O)c3ccco3)c3ccccc3)c(=O)[nH]c2c1
inactive: activity change, negative = inhibition [1] -24.5% | activity change, negative = inhibition [2] 2.15% | activity, negative = inhibition [3] -2.89% | Potency [4] > 20.6 µM

Cc1ccc(N2C(=O)CC(Cn3nc(C)cc3C)C2=O)cc1 (centres undefined)
inactive: activity change, negative = inhibition [1] -1.66% | activity change, negative = inhibition [2] 6.84% | activity, negative = inhibition [3] 13.4% | Potency [4] > 20.6 µM

COc1ccc(N2CC(=O)N(c3ccc(OC)c(OC)c3)CC2=O)cc1OC
inactive: activity change, negative = inhibition [1] 22.8% | activity change, negative = inhibition [2] 5.84% | activity, negative = inhibition [3] 1.83% | Potency [4] > 20.6 µM

CCOCCn1c(SC)nc2c1c(=O)[nH]c(=O)n2C
inactive: activity change, negative = inhibition [1] 11% | activity change, negative = inhibition [2] -1.92% | activity, negative = inhibition [3] -1.1% | Potency [4] > 20.6 µM

COc1ccc(C(C)=O)cc1CSCCC(=O)O
inactive: activity change, negative = inhibition [1] 3.88% | activity change, negative = inhibition [2] 2.2% | activity, negative = inhibition [3] 15.2% | Potency [4] > 20.6 µM
